Screens deposited in PubChem BioAssay by National Center for Advancing Translational Sciences (NCATS).
Luc counter – counter-screen: inhibitors of Kinase-Glo firefly luciferase; Q27757; Kinase-Glo luciferase, ATP luminescence, 8 min; Potency, µM (highest dose often 38.3 µM), for inactives: at the highest dose activity change, negative = inhibition, most hits filed as inhibitors; 0.28% of 200,000 active; AID 1379; note: % is set by controls: 0 for no effect and ±100 for the full control effect; nearly all actives have a fitted effect of over 60% in size
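Compounds were added to a substrate mix at pH 7.2 (50 mM imidazole, 10 uM ATP, within the enzyme's linear range), followed by Kinase-Glo detection reagent; luminescence was measured after 8 minutes at ambient temperature.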
NPC1 prom act – NPC1 promoter activation; Huh7 NPC1 promoter luciferase reporter, 24 h; Potency, µM (titrated, usually from 9.22 µM), for inactives: at the highest dose activation, most hits filed as activators; 2.4% of 320,000 active; note: % of control where 0% means no effect; nearly all actives have a fitted effect of over 60% in size
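Luminescence read-out of NPC1 promoter-driven luciferase in stably transfected Huh7 cells; compounds delivered in DMSO and left 24 h at 37C, 5% CO2, qHTS titration format.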
SMN2 splice up – enhancers of SMN2 splice variant expression; HEK293 SMN2-luciferase splicing reporter, luminescence, 30-36 h; Potency, µM (top dose mostly 46.1 µM), for inactives: at the top dose activity change, positive = activation, actives largely listed as activators; 2.8% of 210,000 active; AID 1458; note: % of control where 0% means no effect; nearly all actives have a fitted effect of over 55% in size
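HEK293 cells carry an SMN2 […]–luciferase reporter in which exon 7 inclusion puts luciferase in frame. Cells were plated 10-12 h before compound addition, then incubated 30-36 h at 37C. ONE-Glo luminescence was read; sodium butyrate at 4.5 mM final served as control.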
Rab9 prom act – Rab9 promoter activation. Huh7 Rab9 promoter-luciferase reporter, luminescence, 24 h. AID 485297. Potency, µM (series often up to 9.22 µM), without a hit: at the highest dose activation, negative = inhibition, actives largely listed as activators. 2.8% of 320,000 active; note: % of control where 0% means no effect; nearly all actives have a fitted effect of over 60% in size
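Promoter activation is measured as luciferase luminescence in Huh7 cells stably transfected with a Rab9 promoter–luciferase construct, following 24 h compound exposure at 37 °C and 10 min reagent incubation at ambient temperature.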
FLuc modulator – inhibits or activates purified firefly luciferase, miR-21 counter-screen; AID 588342; 6.9% of 360,000 active; purified FLuc, Km substrates, luminescence inhibition; Potency, µM (doses to about 57.5 µM), for the others: at the highest dose activity change, negative = inhibition, usual class: inhibitors;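 note: plate controls were vehicle for no effect and reference inhibitor for full effect; nearly all actives have a fitted effect of over 55% in size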
Target sequence (P08659 whole entry, looked up): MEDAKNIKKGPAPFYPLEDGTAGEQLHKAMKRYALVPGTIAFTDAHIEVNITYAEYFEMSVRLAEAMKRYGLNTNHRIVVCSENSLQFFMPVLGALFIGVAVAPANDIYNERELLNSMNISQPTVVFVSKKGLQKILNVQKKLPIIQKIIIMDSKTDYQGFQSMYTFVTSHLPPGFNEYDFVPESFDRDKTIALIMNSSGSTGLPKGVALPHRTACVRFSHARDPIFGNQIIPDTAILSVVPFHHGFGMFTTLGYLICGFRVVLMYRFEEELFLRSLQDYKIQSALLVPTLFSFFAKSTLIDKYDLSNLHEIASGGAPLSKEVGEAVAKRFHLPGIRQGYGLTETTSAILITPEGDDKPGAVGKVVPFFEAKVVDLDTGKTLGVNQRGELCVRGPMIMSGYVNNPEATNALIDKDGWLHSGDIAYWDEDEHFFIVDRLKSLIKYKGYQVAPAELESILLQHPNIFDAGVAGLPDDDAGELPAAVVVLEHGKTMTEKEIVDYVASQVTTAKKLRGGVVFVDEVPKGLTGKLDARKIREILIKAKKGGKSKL
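Purified P. pyralis luciferase (10nM final) with 10uM D-luciferin and 10uM ATP (Km levels) in 50mM Tris acetate pH 7.5, 10mM Mg acetate, 0.01% Tween-20, 0.05% BSA; qHTS 6-point titration, ~60 µM downward; luminescence read.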
Active calls of the source: *; ? = inconclusive; nt = no result shown; [ ] = another dose, or the depositor's remark. Most compounds without a hit are left out; they make up all but 7.3% or so of the library. Calls come from the whole dose curve; as a rule, active = well fitted curve in the direction sought with a large enough effect; inconclusive = small, poorly fitted or top-dose-only effect, or another doubt; inactive = no such curve, though single readings can be large; an effect the other way counts as inactive or inconclusive. Potency is the fitted concentration of half-maximal effect.

SMILES	Luc counter	NPC1 prom act	SMN2 splice up	Rab9 prom act	FLuc modulator
COC(=O)c1ccc(NC(=O)CCN2CCCCC2)cc1	-4%	-1%	-10%	1%	10%
COCc1cc(C)nc2sc(C(=O)Nc3cccc(OC)c3)c(N)c12	nt	2.2µM*	nt	3.2µM*	8.5µM*
Cc1ccc(-c2cc(NC(=O)COc3ccc(Cl)cc3C)on2)cc1	nt	nt	15%	nt	0%
COc1ccc(OC)c(CNC(=O)C2CCN(S(=O)(=O)c3ccc4[nH]c(=O)oc4c3)CC2)c1	nt	nt	nt	nt	-13%
CCCOc1ccc(-c2cn3ccccc3n2)cc1[N+](=O)[O-]	?	3.2µM*	1.6µM*	2.2µM*	1.7µM*
CC(Oc1ccc(Cl)cc1Cl)c1nc(-c2ccccn2)no1 (centres undefined)	1%	?	28%	?	15µM*
Fc1ccccc1NC(=S)N1CCC(c2ccccc2)C1 (centres undefined)	-2%	?	79%	?	?
Cn1cnc2c(N/N=C/c3cccs3)ncnc21	nt	3.5µM*	nt	1.8µM*	8.5µM*
Cn1c(N=NC(=O)c2ccccc2)c(O)c2ccccc21	-7%	0.71µM*	1.3µM*	0.56µM*	0.85µM*
COc1cccc(/C=C/c2ccc3cccc(O)c3n2)c1OC	nt	3.5µM*	nt	?	2.7µM*
CC(C)(C)C(=O)Nc1nnc(SCC(=O)Nc2ccc3c(c2)OCO3)s1	2%	-3%	-9%	-6%	4%
CCCCN(CC)CCCNC(=O)CCN1N=C(c2ccc(OC)cc2)CCC1=O	nt	nt	nt	nt	2%
Cc1ccc(Nc2nnc(-c3ccc(C)c(S(=O)(=O)N4CCN(C)CC4)c3)c3ccccc23)c(C)c1	nt	nt	7%	nt	-5%
O=C(NNC(=O)c1csc(-c2cccnc2)n1)c1ccccc1	nt	12%	nt	-3%	?
COC(=O)c1ccc(NC(=O)CSc2nc(=O)n(Cc3ccco3)c3c2CCC3)cc1	nt	nt	nt	nt	-13%
CN(C)c1ccc(NC(=O)/C=C/c2ccccc2Cl)cc1	0%	?	20µM*	2.5µM*	1.2µM*
Cc1ccc(-c2nnn3c2nc(Cl)c2ccccc23)cc1	-2%	0%	-2%	6%	?
CC(C)CC(=O)Nc1ccc2oc(-c3ccncc3)nc2c1	0%	?	4%	?	15µM*
CCOC(=O)Cn1c(=O)n(CC2CCCO2)c2nc(-c3ccccc3OC)nc(C(N)=O)c21 (centres undefined)	nt	nt	nt	nt	-1%
Cc1ccccc1NCc1nc2ccccc2n1CCOc1ccccc1	nt	nt	18µM*	nt	9.5µM*
COc1ccc2cc(C(=O)CCC(=O)O)ccc2c1	-2%[7.66 µM]	nt	2%[9.22 µM]	nt	nt
O=C(NCC1CCCO1)c1cc(-c2ccccc2F)no1 (centres undefined)	nt	?	nt	2.8µM*	15µM*
C/C(=N\NC(=O)c1ccc(Cl)cc1)c1cccc(NC(=O)c2cccnc2)c1	-3%	22%	?	?	3µM*
CC(=C/c1ccccc1)/C=N/NC(=O)c1ccc2nc[nH]c2c1	-4%	16%	?	20%	5.4µM*
CCn1ccc2cc(S(=O)(=O)N3CCC(C(=O)NCc4cccc(C)c4)CC3)ccc21	nt	nt	nt	nt	-6%
SMILES	Luc counter	NPC1 prom act	SMN2 splice up	Rab9 prom act	FLuc modulator
CC(C)c1ccc(/C=C/C(=O)NC2=NCCS2)cc1	5%	0.32µM*	1.8µM*	0.32µM*	1.3µM*
COc1ccc(Cc2nc(-c3cccs3)no2)cc1	3%	?	?	?	15µM*
O=C(Nc1ccccc1F)C(=O)c1cn(CC(=O)N2CCCCC2)c2ccccc12	-4%	14%	?	30%	5.4µM*
N#Cc1c(-n2ncnc2-c2ccc(Br)cc2)sc2c1CCCCC2	nt	nt	6%	nt	1.2µM*
COc1ccc(CN2C(=O)c3ccccc3C(/C=N\OCc3ccc(C)cc3)C2=O)cc1 (centres undefined)	-2%	5%	-19%	3%	17µM*
COc1ccc(-c2noc(-c3ccccc3C(=O)Nc3cccnc3)n2)cc1	0%	16%	5%	29%	13µM*
O=C(Nc1ccc(NC(=O)c2cccs2)cn1)c1ccccc1	-10%	2.2µM*	16µM*	1.1µM*	5.4µM*
CN1C(=O)Cc2cc(S(=O)(=O)CCC(=O)N3CCN(c4ccc(Cl)cc4)CC3)ccc21	nt	nt	nt	nt	-4%
CCCn1c(=O)c2sccc2n2c(CCCC(=O)NCCOC)nnc12	nt	nt	nt	nt	-1%
